Holding throughout (assay): DAPPL (digital affinity profiling via proximity ligation, sequencing); 10 mM Tris-HCl pH 7.5, 50 mM NaCl, 1 mM DTT, 4% glycerol, room temperature, 30 min; GST-TFs on glutathione beads, 16-mer random dsDNA library, 0.1% formaldehyde crosslink after washing; high values mean tight binding
One experiment concerns the target T1, FEV (Homo sapiens, UniProt Q99581 1-238).
T1 sequence: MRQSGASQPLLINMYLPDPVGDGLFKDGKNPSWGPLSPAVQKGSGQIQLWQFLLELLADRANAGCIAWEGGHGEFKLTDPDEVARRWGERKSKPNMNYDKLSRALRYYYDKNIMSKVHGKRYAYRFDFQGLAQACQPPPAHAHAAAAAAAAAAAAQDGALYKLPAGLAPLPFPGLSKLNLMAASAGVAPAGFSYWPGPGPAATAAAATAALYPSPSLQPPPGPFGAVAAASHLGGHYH
To be noted: protein: recombinant; tags: N-terminal GST; dsDNA, one strand shown. Put shortly:
(§1)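 Human transcription factors were made in yeast as GST fusions, captured on glutathione beads and barcoded with DNA. With a tag-only sample included, the pool was incubated with 200 nmole of a random double-stranded 16-mer DNA library in Tris/NaCl/DTT/glycerol buffer at room temperature for 30 min, then crosslinked with 0.1% formaldehyde after washing, ligated by proximity, amplified and sequenced. For binding signal, each hexamer's read frequency for a factor is divided by its frequency for the tag-only sample.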

Another experiment addresses ETV5 (Homo sapiens, UniProt P41161 1-510). To be noted: protein: recombinant; tags: N-terminal GST; dsDNA, one strand shown. In outline:
as §1

A further experiment concerns the target HSF1 (Homo sapiens, UniProt Q00613 1-529). The following applies: protein: recombinant; tags: N-terminal GST; chain copies: 3; dsDNA, one strand shown. In outline: as §1
The target of another experiment is T2, SPIC (Homo sapiens, UniProt Q8N5J4 1-248).
T2 sequence: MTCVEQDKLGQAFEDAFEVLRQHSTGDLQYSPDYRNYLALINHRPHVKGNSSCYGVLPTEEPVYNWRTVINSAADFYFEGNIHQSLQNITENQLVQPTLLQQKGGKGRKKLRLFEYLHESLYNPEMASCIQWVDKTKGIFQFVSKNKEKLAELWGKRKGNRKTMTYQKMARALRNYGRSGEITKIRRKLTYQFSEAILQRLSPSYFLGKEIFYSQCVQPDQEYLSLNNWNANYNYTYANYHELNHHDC
The following applies: protein: recombinant; tags: N-terminal GST; dsDNA, one strand shown. Put shortly:
as §1

A further experiment deals with ELF4 (Homo sapiens, UniProt Q99607 1-663). The following applies: protein: recombinant; tags: N-terminal GST; dsDNA, one strand shown. In outline: as §1
ELF4, sequence (Q99607 whole entry): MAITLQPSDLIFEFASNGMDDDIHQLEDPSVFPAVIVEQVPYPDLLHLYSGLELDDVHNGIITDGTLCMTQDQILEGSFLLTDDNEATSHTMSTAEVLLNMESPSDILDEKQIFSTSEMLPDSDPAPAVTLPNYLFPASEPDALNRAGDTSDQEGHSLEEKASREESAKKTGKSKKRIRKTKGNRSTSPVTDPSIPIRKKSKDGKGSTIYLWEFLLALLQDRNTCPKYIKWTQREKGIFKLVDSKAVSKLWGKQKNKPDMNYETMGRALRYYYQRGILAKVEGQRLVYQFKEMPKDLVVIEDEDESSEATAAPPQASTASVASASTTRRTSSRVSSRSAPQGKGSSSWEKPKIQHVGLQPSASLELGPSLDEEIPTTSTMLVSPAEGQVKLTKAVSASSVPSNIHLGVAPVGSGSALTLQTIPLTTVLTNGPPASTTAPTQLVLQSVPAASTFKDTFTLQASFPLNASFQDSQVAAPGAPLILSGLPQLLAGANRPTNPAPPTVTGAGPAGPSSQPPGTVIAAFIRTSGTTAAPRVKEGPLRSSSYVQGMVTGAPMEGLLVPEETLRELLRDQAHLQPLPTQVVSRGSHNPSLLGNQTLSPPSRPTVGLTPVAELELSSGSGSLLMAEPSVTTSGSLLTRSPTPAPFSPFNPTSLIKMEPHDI
A further experiment deals with T3, ELK4 (Homo sapiens, UniProt P28324-2 1-405).
T3 sequence: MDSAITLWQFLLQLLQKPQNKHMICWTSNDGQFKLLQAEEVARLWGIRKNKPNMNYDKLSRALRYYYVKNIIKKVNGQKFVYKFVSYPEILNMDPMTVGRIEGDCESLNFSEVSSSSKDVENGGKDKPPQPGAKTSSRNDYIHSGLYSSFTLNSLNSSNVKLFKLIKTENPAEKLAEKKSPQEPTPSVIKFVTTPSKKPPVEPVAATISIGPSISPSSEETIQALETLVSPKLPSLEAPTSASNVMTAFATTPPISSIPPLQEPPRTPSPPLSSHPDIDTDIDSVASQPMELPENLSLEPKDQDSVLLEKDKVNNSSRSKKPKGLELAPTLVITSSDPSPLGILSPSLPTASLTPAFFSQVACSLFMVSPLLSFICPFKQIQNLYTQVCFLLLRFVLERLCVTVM
The following applies: protein: recombinant; tags: N-terminal GST; dsDNA, one strand shown. In outline: as §1

For a further experiment, the target named is T4, ETV2 (Homo sapiens, UniProt O00321 1-342).
T4 sequence: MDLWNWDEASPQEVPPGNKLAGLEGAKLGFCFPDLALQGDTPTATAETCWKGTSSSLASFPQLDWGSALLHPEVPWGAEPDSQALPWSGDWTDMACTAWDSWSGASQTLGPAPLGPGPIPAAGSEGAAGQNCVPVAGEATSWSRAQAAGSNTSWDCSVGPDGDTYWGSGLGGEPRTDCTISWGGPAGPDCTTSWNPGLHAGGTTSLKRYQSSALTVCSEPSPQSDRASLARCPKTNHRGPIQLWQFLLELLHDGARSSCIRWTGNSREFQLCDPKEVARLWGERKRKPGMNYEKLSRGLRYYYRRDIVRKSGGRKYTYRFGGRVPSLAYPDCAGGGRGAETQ
The following applies: protein: recombinant; tags: N-terminal GST; dsDNA, one strand shown. In outline: as §1

For the next experiment, the target named is T5, ELF3 (Homo sapiens, UniProt P78545 1-371).
T5 sequence: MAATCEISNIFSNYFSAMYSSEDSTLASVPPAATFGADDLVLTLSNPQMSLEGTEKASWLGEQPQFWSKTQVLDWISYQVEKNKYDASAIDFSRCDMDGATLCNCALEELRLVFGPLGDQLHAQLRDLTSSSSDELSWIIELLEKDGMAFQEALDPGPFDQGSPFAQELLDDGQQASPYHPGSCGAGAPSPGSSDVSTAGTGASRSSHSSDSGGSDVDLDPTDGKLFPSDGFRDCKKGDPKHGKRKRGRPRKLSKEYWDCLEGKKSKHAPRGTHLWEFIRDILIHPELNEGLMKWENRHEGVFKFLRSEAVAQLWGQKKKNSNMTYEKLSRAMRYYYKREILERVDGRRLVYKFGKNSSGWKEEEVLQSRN
The following applies: protein: recombinant; tags: N-terminal GST; dsDNA, one strand shown. In outline: as §1

In a further experiment the target is CRX (Homo sapiens, UniProt O43186 1-299). To be noted: protein: recombinant; tags: N-terminal GST; dsDNA, one strand shown. In outline: as §1
CRX, sequence (O43186 whole entry): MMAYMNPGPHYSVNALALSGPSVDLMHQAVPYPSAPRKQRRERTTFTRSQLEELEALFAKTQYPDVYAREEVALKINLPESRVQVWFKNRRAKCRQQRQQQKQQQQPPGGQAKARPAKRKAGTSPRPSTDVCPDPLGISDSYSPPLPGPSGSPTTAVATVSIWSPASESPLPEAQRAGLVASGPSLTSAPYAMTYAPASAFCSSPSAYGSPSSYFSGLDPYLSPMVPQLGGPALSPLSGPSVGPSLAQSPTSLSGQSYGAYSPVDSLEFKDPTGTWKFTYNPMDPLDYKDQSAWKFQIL
A further experiment has as its target ETV1 (Homo sapiens, UniProt P50549 1-477). The following applies: protein: recombinant; tags: N-terminal GST; dsDNA, one strand shown. Put shortly: as §1
For the next experiment, the target named is T6, ERF (Homo sapiens, UniProt P50548 1-548).
T6 sequence: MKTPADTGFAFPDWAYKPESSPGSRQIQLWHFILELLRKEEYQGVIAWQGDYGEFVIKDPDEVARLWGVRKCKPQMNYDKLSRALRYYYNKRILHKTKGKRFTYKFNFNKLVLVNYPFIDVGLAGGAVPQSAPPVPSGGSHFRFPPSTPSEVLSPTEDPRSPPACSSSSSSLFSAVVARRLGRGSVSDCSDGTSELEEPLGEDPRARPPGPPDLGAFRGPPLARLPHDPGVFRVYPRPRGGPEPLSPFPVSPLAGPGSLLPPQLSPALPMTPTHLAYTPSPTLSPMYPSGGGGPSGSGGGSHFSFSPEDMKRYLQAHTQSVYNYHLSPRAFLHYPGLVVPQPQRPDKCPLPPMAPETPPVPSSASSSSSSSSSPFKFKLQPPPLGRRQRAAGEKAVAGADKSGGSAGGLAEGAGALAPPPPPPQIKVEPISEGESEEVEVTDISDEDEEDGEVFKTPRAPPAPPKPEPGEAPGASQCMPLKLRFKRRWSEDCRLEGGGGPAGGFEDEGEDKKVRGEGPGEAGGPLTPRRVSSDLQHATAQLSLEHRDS
To be noted: protein: recombinant; tags: N-terminal GST; dsDNA, one strand shown. In outline: as §1

Another experiment has as its target T7, ETV3L (Homo sapiens, UniProt Q6ZN32 1-361).
T7 sequence: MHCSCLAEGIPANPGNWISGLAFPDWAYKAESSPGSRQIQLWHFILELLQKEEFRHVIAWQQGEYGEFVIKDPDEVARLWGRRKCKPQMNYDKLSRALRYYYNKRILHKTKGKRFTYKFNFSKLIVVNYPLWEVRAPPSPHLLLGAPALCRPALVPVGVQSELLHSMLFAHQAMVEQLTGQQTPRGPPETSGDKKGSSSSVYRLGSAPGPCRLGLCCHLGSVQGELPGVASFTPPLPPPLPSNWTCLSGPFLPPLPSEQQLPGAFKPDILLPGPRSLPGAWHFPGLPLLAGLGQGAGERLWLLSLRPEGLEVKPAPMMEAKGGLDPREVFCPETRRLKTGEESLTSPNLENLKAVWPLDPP
The following applies: protein: recombinant; tags: N-terminal GST; dsDNA, one strand shown. In outline:
as §1

A further experiment concerns the target T8, ETS2 (Homo sapiens, UniProt P15036 1-469).
T8 sequence: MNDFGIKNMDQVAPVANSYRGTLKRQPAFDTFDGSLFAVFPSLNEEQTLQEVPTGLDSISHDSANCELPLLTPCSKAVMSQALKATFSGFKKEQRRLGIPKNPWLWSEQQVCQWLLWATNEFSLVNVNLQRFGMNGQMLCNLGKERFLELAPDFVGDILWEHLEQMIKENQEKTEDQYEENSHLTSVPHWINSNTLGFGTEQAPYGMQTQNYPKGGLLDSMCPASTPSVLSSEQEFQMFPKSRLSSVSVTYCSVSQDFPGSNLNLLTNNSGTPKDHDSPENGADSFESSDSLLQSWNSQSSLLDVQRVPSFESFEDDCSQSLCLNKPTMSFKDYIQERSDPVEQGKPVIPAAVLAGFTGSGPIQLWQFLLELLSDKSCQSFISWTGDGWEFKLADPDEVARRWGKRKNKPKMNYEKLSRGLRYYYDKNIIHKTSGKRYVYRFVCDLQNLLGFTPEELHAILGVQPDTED
To be noted: protein: recombinant; tags: N-terminal GST; dsDNA, one strand shown. In outline: as §1

The target in another experiment is T9, SPDEF (Homo sapiens, UniProt O95238 1-335).
T9 sequence: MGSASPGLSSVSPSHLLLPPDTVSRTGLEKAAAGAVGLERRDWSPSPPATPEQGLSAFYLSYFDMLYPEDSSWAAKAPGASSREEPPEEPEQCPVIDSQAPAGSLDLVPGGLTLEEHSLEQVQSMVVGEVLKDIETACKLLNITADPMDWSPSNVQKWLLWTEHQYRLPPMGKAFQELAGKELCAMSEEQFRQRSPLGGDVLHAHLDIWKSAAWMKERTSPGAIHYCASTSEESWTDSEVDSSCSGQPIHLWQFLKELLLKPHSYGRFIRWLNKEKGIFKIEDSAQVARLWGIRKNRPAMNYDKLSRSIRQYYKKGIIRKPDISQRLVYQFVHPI
To be noted: protein: recombinant; tags: N-terminal GST; dsDNA, one strand shown. Put shortly:
as §1

The target in a further experiment is T10, ETV7 (Homo sapiens, UniProt Q9Y603 1-341).
T10 sequence: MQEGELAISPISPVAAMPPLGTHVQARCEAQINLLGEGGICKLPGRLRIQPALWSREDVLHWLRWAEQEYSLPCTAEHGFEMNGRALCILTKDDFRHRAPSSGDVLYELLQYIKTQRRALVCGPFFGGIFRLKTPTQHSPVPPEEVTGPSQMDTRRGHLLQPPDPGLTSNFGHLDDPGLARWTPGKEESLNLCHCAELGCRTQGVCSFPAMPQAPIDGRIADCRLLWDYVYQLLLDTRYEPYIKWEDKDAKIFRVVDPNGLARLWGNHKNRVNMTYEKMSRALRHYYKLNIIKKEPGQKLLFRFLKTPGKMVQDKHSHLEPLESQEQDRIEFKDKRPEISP
The following applies: protein: recombinant; tags: N-terminal GST; dsDNA, one strand shown. In outline:
as §1

The next experiment concerns the target T11, ELF5 (Homo sapiens, UniProt Q9UKW6-2 1-255).
T11 sequence: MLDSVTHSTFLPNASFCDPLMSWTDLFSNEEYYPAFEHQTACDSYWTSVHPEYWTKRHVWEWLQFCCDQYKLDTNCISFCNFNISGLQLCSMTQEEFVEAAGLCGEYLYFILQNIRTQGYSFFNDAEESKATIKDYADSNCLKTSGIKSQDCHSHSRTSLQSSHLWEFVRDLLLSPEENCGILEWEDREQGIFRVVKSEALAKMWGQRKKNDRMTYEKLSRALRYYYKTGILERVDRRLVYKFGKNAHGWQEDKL
The following applies: protein: recombinant; tags: N-terminal GST; dsDNA, one strand shown. In outline: as §1

Another experiment has as its target T12, ETV3 (Homo sapiens, UniProt P41162-2 1-143).
T12 sequence: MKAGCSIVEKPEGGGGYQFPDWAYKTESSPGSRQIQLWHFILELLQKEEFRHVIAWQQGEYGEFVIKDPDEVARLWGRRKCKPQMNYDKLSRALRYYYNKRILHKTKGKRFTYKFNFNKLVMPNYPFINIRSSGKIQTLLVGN
The following applies: protein: recombinant; tags: N-terminal GST; dsDNA, one strand shown. Put shortly:
as §1

In the next experiment the target is ETV6 (Homo sapiens, UniProt P41212 1-452). The following applies: protein: recombinant; tags: N-terminal GST; dsDNA, one strand shown. In outline: as §1
ETV6, sequence (P41212 whole entry): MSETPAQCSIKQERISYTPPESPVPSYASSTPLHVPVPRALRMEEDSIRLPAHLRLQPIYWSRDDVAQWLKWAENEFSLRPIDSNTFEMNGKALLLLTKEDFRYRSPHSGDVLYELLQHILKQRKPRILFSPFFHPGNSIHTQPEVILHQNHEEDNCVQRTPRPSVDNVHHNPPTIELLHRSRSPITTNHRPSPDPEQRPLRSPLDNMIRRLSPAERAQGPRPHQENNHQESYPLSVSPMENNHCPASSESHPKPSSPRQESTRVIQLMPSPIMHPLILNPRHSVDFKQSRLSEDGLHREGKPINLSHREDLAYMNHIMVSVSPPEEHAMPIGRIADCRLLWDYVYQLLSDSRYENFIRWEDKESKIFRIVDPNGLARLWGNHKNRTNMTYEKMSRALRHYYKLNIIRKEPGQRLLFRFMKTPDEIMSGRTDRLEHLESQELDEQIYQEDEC

ETV1, sequence (P50549 whole entry): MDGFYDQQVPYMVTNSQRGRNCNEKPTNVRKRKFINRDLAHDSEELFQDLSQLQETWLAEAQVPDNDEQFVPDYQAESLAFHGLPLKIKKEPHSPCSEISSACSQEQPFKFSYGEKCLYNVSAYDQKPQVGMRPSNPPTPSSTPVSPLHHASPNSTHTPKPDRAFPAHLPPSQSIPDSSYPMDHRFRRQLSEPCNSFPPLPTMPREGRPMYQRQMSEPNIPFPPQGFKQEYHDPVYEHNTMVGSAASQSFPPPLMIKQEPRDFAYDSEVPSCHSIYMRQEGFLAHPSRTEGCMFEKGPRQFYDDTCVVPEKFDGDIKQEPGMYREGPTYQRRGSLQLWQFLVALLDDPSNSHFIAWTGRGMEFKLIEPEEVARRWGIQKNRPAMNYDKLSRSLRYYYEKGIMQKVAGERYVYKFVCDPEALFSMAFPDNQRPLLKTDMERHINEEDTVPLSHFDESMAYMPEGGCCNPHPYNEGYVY
ETV5, sequence (P41161 whole entry): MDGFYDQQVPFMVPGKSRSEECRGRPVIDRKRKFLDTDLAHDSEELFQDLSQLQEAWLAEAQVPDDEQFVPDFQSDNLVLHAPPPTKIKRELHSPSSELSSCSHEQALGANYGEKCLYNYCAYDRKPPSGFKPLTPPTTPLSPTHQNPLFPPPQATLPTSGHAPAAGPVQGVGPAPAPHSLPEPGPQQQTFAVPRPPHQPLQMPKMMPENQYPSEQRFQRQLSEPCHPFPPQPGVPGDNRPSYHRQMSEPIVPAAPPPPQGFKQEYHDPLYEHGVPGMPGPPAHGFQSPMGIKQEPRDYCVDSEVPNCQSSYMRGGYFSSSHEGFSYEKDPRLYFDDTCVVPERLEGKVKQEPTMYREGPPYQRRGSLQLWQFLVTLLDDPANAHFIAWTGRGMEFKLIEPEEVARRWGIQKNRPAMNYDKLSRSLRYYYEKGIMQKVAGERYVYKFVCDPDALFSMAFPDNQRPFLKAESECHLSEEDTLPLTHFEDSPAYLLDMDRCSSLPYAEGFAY
HSF1, sequence (Q00613 whole entry): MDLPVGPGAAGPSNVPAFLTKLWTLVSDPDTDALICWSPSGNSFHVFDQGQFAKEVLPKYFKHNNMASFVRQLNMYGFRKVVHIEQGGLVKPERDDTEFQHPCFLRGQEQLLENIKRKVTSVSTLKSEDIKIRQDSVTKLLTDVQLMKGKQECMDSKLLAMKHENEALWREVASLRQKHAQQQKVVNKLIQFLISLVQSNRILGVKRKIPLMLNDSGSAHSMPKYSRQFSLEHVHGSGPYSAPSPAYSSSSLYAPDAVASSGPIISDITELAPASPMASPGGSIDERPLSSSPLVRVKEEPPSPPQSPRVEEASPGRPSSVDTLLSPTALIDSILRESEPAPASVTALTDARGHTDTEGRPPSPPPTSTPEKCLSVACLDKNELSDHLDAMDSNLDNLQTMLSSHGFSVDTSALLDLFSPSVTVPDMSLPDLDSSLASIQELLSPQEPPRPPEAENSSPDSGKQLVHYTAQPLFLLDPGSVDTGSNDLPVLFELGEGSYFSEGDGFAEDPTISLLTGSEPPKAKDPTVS

On to CTCATG, for which the binding signal was 1.27 fold enrichment (6-mer frequency, TF over GST control) in the experiment with FEV; 1.28 fold enrichment (6-mer frequency, TF over GST control) with ETV5; 1.04 fold enrichment (6-mer frequency, TF over GST control) in the experiment with HSF1; 1.35 fold enrichment (6-mer frequency, TF over GST control) in the experiment with SPIC; 1.19 fold enrichment (6-mer frequency, TF over GST control) in the experiment with ELF4; 1.28 fold enrichment (6-mer frequency, TF over GST control) with ELK4. Moreover, the binding signal in the experiment with ETV2 was 1.24 fold enrichment (6-mer frequency, TF over GST control); with ELF3 it was 1.2 fold enrichment (6-mer frequency, TF over GST control); with CRX, 1.05 fold enrichment (6-mer frequency, TF over GST control); with ETV1, 1.29 fold enrichment (6-mer frequency, TF over GST control); with ERF, 1.18 fold enrichment (6-mer frequency, TF over GST control); with ETV3L, 1.22 fold enrichment (6-mer frequency, TF over GST control). Moreover, the binding signal with ETS2 is 1.21 fold enrichment (6-mer frequency, TF over GST control); with SPDEF it was 1.18 fold enrichment (6-mer frequency, TF over GST control); in the experiment with ETV7, 1.18 fold enrichment (6-mer frequency, TF over GST control); with ELF5, 1.19 fold enrichment (6-mer frequency, TF over GST control); with ETV3, 1.22 fold enrichment (6-mer frequency, TF over GST control); with ETV6, 1.17 fold enrichment (6-mer frequency, TF over GST control).

Source of the values: PMC7862700, “An all-to-all approach to the identification of sequence-specific readers for epigenetic DNA modifications on cytosine”.
